# The list shows a part of the results. Unmarked numbers belong to inactive results. The source made the active and inactive calls.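 Rule for the calls: active = superoxide signal below 65% of the plate average of sample wells; inactive = the rest.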
# Test: superoxide lowering in aged yeast cells, confirmation, cherry picked compounds (AID 434994);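 note: cells aged with compound for 7 days at 30 degrees C before staining; 100% equals mean DHE fluorescence of all compound wells on the plate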
# Details: S. cerevisiae aging, superoxide DHE fluorescence; at 10 µM; hits give low values
row,Structure (SMILES),superoxide response (% of plate)
1,COc1ccc(NC(C)=O)cc1NC(=O)CN1CCN(c2ccccn2)CC1,103%
2,Cc1ccc(-c2nnc(Nc3ccc(C(=O)N(C)C)cc3)c3ccccc23)cc1S(N)(=O)=O,107%
3,COc1ccc(CCNC(=O)c2ccccc2-c2ccccc2C(=O)O)cc1OC,108%
4,Cc1ccc(-c2nn(C(C)(C)C)c3ncnc(N)c23)cc1,42.9% (active)
5,Cc1cc2oc(C(=O)Nc3c(C)n(C)n(-c4ccccc4)c3=O)c(C)c2cc1Cl,93.5%
6,CC1CCCN(S(=O)(=O)c2ccc(C(=O)Nc3nnc(-c4ccncc4)o3)cc2)C1 (configuration not stated),111%
7,Cc1ccccc1NC(=O)NCC1CCN(Cc2cccc(Cl)c2)CC1,94.6%
8,COc1cc(-c2nnn(CC(=O)NCc3ccccc3)n2)cc(OC)c1OC,100%
9,O=C(Nc1ccccc1N1CCCC1)c1ccc2ccccc2c1,95.3%
10,CCN(CC)c1ccc(NC(=O)CN2CCN(c3ccccn3)CC2)cc1,101%
11,COc1cc(NC(=O)CSc2ccc(-c3cccnc3)nn2)cc(OC)c1,123%
12,CCN(CC)C(=O)CSc1nnc(-c2cccc(OC)c2)o1,113%
13,CC(=O)c1ccc2c(c1)c1ccccc1n2CC(C)C,107%
14,COC(=O)CNC(=O)c1ccc(OC2CCN(C(=O)C3CC3)CC2)cc1,103%
15,Cc1ccc(NC(=O)Cn2nc(C)c3ccccc3c2=O)c(C)c1,114%
16,Cc1cc(C(F)F)n2nc(C(=O)Nc3ccc(S(=O)(=O)NC45CC6CC(CC(C6)C4)C5)cc3)nc2n1,111%
17,Cc1ccc2cccc(S(=O)(=O)N3CCN(c4ccccc4F)CC3)c2n1,119%
18,NC(=S)Nc1c(Cl)cccc1Cl,109%
19,CC(C)NC(=O)/C(C#N)=C\c1ccc(N(C)C)c(Br)c1,88.1%
20,CC(=O)C[C@@H](O)CC(=O)[C@H]1OC(=O)CCCCCCc2ccccc21,103%
21,CCCC(C)C(=O)OCC(=O)Nc1c(Br)cc(C)cc1Br (configuration not stated),101%
22,CCn1c2ccccc2c2cc(NC(=O)CNC)ccc21,107%

# — PubChem BioAssay AID434994 (NMMLSC, 2010)
